# Screen size: about 360,000 compounds; about 2,600 (0.72%) were called active.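 The calls were made as follows: active = inhibition above its plate's cutoff, the mean inhibition of sample wells plus 3 SD (cut at about 27% in these data); inactive = the rest.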 The sample as a whole holds a higher share of actives than the screen did.
# Target: Muscarinic acetylcholine receptor M4 (Homo sapiens) (UniProt P08173)
# Assay: human M4 muscarinic receptor antagonists, primary screen, CHO cells, Fluo-8 calcium fluorescence (AID 624125);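 also: 0% = acetylcholine EC80 with DMSO and 100% = DMSO without agonist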
# Settings: CHO-hM4 cells, ACh EC80, Fluo-8 calcium fluorescence; at 3 µM; active compounds read high
# Muscarinic acetylcholine receptor M4 (Homo sapiens), sequence (P08173 whole entry, looked up): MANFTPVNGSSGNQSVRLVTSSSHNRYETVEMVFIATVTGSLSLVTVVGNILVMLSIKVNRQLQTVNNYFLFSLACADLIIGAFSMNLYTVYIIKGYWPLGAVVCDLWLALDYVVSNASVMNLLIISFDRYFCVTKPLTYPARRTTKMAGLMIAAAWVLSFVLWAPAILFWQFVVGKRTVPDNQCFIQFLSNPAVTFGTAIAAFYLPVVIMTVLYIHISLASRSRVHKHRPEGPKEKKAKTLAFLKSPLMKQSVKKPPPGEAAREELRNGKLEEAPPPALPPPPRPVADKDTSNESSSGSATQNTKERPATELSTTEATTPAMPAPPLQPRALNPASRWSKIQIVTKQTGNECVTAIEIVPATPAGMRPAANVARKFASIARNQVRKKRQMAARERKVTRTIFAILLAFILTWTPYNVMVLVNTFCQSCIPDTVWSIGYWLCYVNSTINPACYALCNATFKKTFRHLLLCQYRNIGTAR
row,SMILES,inhibition
1,CCc1ccc(NC2Nc3cc(C)nn3S2)cc1 (centres undefined),4.8% (inactive)
2,COc1nnc(-c2ccc(C)c(S(=O)(=O)N(C)C)c2)c2ccccc12,2.31% (inactive)
3,Cc1sc2ncnc(N3CCC(C(=O)NNC(=O)c4ccc(F)cc4)CC3)c2c1C,-17.4% (inactive)
4,Cc1ccc(S(=O)(=O)/N=C2\C=C(NS(=O)(=O)c3ccc(C)cc3)C(=O)c3ccccc32)cc1,4.16% (inactive)
5,COc1ccc(NC(=O)N(C)C[C@H]2Oc3ccc(NC(=O)C4CC4)cc3C(=O)N([C@H](C)CO)C[C@@H]2C)cc1,-10% (inactive)
6,Cc1ccc(CNC(=O)Cn2cnc(S(=O)(=O)N3CCCCC3)c2)o1,-2.52% (inactive)
7,CCc1nc2c(OCc3ccc(Cl)cc3Cl)cccn2c1N(C)C(=O)C(C)C,-17.6% (inactive)
8,COC(=O)c1cccc(-n2[nH]nnc2=S)c1,2.86% (inactive)
9,CN(CC1CCCN(CCc2cccc(C(F)(F)F)c2)C1)C(=O)c1ccc2nc[nH]c2c1 (centres undefined),41% (active)
10,C[C@H](NC(=O)c1nc[nH]c1C(=O)NCC(=O)OC(C)(C)C)C(=O)OCc1ccccc1,17.7% (inactive)
11,Cc1ccc(S(=O)(=O)N2CCCC2C(=O)OCc2nc3sc(C)c(C)c3c(=O)[nH]2)cc1 (centres undefined),-8.5% (inactive)
12,O=C(CSc1ccc([N+](=O)[O-])cn1)Nc1ccc(N2CCOCC2)cc1,-3.21% (inactive)
13,CC(O)C(NS(=O)(=O)c1ccc(Cl)cc1)C(=O)OCc1cc([N+](=O)[O-])cc2c1OCOC2 (centres undefined),5.24% (inactive)
14,Cc1ccc(S(=O)(=O)N2CCOCC2)cc1C(=O)NC(=S)N(Cc1ccccc1)C(C)C,0.9% (inactive)
15,CCCCC(=O)NNC(=S)NC(=O)C(c1ccccc1)c1ccccc1,59.9% (active)
16,Cc1cc(C)nc(NS(=O)(=O)c2ccc(N3C(=O)C4CCCCC4C3=O)cc2)n1 (centres undefined),-3.19% (inactive)
17,O=C(CNS(=O)(=O)c1ccc(Br)s1)N1CCN(C(=O)c2ccco2)CC1,-1.1% (inactive)
18,CN(C(=O)CSc1nnc(-c2ccc(C(C)(C)C)cc2)n1C)C1CCS(=O)(=O)C1 (centres undefined),0.43% (inactive)
19,CCN(CC(=O)Nc1ccc(NC(C)=O)cc1)C(=O)C1CC(=O)N(Cc2ccc(C)cc2)C1 (centres undefined),-10% (inactive)
20,CN1/C(=C\C=C2\N=C(c3ccc(F)cc3)OC2=O)C(C)(C)c2ccccc21,50.7% (active)
21,CS(=O)(=O)N1CCN(CC(=O)NC2CCCC2)CC1,1.25% (inactive)
22,C=CCC1(CC=C)CCCN1C(=O)c1cc(COc2ccc(-n3cncn3)cc2)on1,28.6% (active)
23,Cc1sc2nc(CSCC(=O)Nc3c(Cl)cccc3Cl)[nH]c(=O)c2c1C,-1.67% (inactive)
24,CC(C)Cc1cc(C(=O)NCCc2ccccc2)no1,101% (active)

row,SMILES,inhibition
1,CN(CC#CCC(c1ccccc1)c1ccccc1)C(C)(C)C,78.5% (active)
2,Cc1cccc(C)c1NC(=O)C(c1cccc2ccccc12)n1c(=O)c(-c2ccco2)nc2ccccc21 (centres undefined),-2.98% (inactive)
3,CC1(C)CC(N2CCN(C(c3ccccc3)c3ccccc3)CC2)=CC(=[N+]2CCCCC2)C1,56.8% (active)
4,CC(=O)Nc1ccccc1OC(C)C(=O)N1CCC(C)CC1 (centres undefined),-7.56% (inactive)
5,O=C1CSC(c2ccc(Cl)cc2)N1 (centres undefined),27.7% (active)
6,CN(CC(=O)Nc1ccc(F)cc1)CC(=O)Nc1ccc(Cl)c(S(=O)(=O)N2CCOCC2)c1,-7.68% (inactive)
7,Fc1ccccc1CNC(=S)Nc1ccc(Cl)cc1,4.18% (inactive)
8,Cc1onc(-c2ccccc2)c1-c1nnc(COC(=O)c2ccc(N(C)C)cc2)o1,62.4% (active)
9,COc1ccc(C(CNCC(=O)Nc2ccccc2F)N(C)C)cc1 (centres undefined),-5.27% (inactive)
10,CCCC[C@@H]1CN=C(N)N1CCc1cc(C(F)(F)F)cc(C(F)(F)F)c1,31.9% (active)
11,CCc1cc2c(NC3CCCC3)ncnc2s1,11.2% (inactive)
12,CCC(=O)Nc1cc(C(F)(F)F)ccc1N1CCCC1,3.82% (inactive)
13,Cc1cc(OCCN2CCCC2)ccc1C(C)C,-0.72% (inactive)
14,Cc1cc(NS(=O)(=O)c2ccc(NC(=S)NC(=O)c3ccc(F)cc3Cl)cc2)no1,9.04% (inactive)
15,COc1ccc(C(=O)Oc2ccc(-c3nnco3)cc2)cc1S(=O)(=O)N1CCOCC1,-11.2% (inactive)
16,Cc1cccc(C)c1NC(=O)c1ccc(CN2CCc3ccccc3C2)cc1,12.8% (inactive)
17,COC(CNC(=O)c1ccc2c(c1)ncn2-c1cc(C)cc(C)c1)OC,-0.94% (inactive)
18,CN1CCN(S(=O)(=O)c2cccc(C(=O)N3CCc4ccccc43)c2)CC1,3.72% (inactive)
19,CCCOc1ccccc1C(=O)NCCCC(=O)O,-1.85% (inactive)
20,COC(=O)c1c(C)oc(C)c1S(=O)(=O)NCc1ccc(Cl)cc1,12.7% (inactive)
21,C/C(=N\N1CCN(Cc2ccc(C)cc2)CC1)c1ccco1,1.69% (inactive)
22,CCc1ccc(S(=O)(=O)NCC(O)COc2ccc(OC)cc2)cc1 (centres undefined),-13% (inactive)
23,O=C(/C=C(O)/C=C/c1ccc(O)cc1)/C=C/c1ccc(O)cc1,41.4% (active)
24,COc1ccc(C(C#N)N2N=C(C)CC2(C)C)cc1 (centres undefined),-4.9% (inactive)

row,SMILES,inhibition
1,COC(=O)c1ccc2nc(-c3cccc(Br)c3)c(Cc3ccc(OC)cc3C)n2c1,1.2% (inactive)
2,Cc1cccc(CSc2nnc(C)c(=O)n2N)c1,-5.35% (inactive)
3,OCCC1CN(Cc2cccc(OC3CCCC3)c2)CCN1Cc1ccsc1 (centres undefined),2.69% (inactive)
4,O=C(Nc1ccc(Cl)c(C(F)(F)F)c1)C1Cc2c(-c3ccccc3Oc3ccccc3)ccnc2O1 (centres undefined),6.27% (inactive)
5,ON=C1/C(=N\O)CC2(C/C1=N/O)OCCO2,10.7% (inactive)
6,Nc1cc2c(cc1Br)-c1ccc(F)cc1C2=O,-3.7% (inactive)
7,Cc1cc([N+](=O)[O-])c(=O)[nH]c1C,3.71% (inactive)
8,Cc1nn(CC(=O)NCC2CCCO2)c(=O)c2cc3ccccc3n12 (centres undefined),-2.94% (inactive)
9,COc1ccc(CC2(CO)CCN(Cc3cnn(C)c3)CC2)cc1,-5.66% (inactive)
10,CC1CCc2sc(C(=O)N/N=C/C3CCCCC3)cc2C1 (centres undefined),-5.14% (inactive)
11,CCc1ccc(CN(C)C(C)C(=O)Nc2ccc(S(=O)(=O)N3CCCC3)cc2)cc1 (centres undefined),26.6% (active)
12,c1ccc2c(c1)OC1OC2Oc2ccccc21,-7.83% (inactive)
13,Cc1ccc2c(c1)N(CC(=O)N(Cc1ccccn1)Cc1ccco1)C(=O)C(C(C)C)O2 (centres undefined),-6.51% (inactive)
14,O=C(N[C@@H](Cc1ccccc1)C(=O)OCc1ccccc1)c1nc[nH]c1C(=O)N[C@@H](Cc1ccccc1)C(=O)OCc1ccccc1,2.96% (inactive)
15,COc1ccc(C(=O)NC2CC(C)(C)Cc3c2cnn3-c2ccccc2)c(OC)c1 (centres undefined),-2.19% (inactive)
16,O=C(COC(=O)c1ccc(S(=O)(=O)Nc2ccccc2)cc1)NCC1CCCO1 (centres undefined),0.71% (inactive)
17,C[C@H]1[C@H]2c3nc4ccccc4n3C[C@H]1ON2C1CCCCC1,-2.5% (inactive)
18,CCCCC[C@@H]1C=C(C(=O)OCC)[C@H](c2ccccc2)N1S(=O)(=O)c1ccc(C)cc1,-11.2% (inactive)
19,CC(C)CCN1C(=O)c2ccc(C(=O)Nc3cccc(S(N)(=O)=O)c3)cc2C1=O,4.89% (inactive)
20,Cc1cc2cc(CNC(=O)c3cccs3)ccc2[nH]1,-4.44% (inactive)
21,COc1ccc(N2CCN(C(=O)c3cn(C)c4ccc(S(=O)(=O)N5CCOCC5)cc4c3=O)CC2)cc1,-12.4% (inactive)
22,COc1ccc(NS(=O)(=O)c2ccc(N3CCOCC3)c(NC(=O)c3ccccc3Br)c2)cc1,-9.67% (inactive)
23,COc1ccc(CN2CCCC(C(=O)c3ccc(Cl)cc3)C2)cc1Cn1cncn1 (centres undefined),38.6% (active)
24,COc1ccc(C(c2nnnn2Cc2cccs2)N2CCN(c3ccccc3)CC2)cc1OC (centres undefined),-1.13% (inactive)

row,SMILES,inhibition
1,Cc1nn(Cc2ccccc2)c(C)c1CNC(=O)c1ccc(F)c(S(=O)(=O)N2CCOCC2)c1,-8.04% (inactive)
2,CCN1/C(=C\c2ccc3ccccc3[n+]2CC)Sc2cc(C)ccc21,34% (active)
3,COC(=O)c1ccc(CN2CCC(CO)(Cc3ccc(OC)cc3)CC2)cc1,31.7% (active)
4,CCOc1ccc(NS(=O)(=O)c2ccc(C(=O)NC3CCN(Cc4ccccc4)CC3)cc2)cc1,6.63% (inactive)
5,CC(c1ccccn1)N(C)C(=O)c1ccc2nc(Cc3cccc(Cl)c3)oc2c1 (centres undefined),0.98% (inactive)
6,CCOc1ccc(NS(=O)(=O)c2ccc(C(=O)NCC(c3ccccc3OC)N3CCCC3)cc2)cc1 (centres undefined),40.8% (active)
7,CCOC(=O)C1C(C)C(C(C)(C)C)N(S(=O)(=O)c2ccc(C)cc2)C1c1ccccc1 (centres undefined),37.7% (active)
8,O=C1/C(=C\c2ccc([N+](=O)[O-])cc2)CS(=O)(=O)C/C1=C/c1ccc([N+](=O)[O-])cc1,26.7% (active)
9,COC(=O)c1cc(S(=O)(=O)N2CCC(C(N)=O)CC2)oc1C,-3.75% (inactive)
10,O=C(CC(NC(=O)c1ccccc1)c1ccccc1)Nc1ccc(F)c(F)c1 (centres undefined),-4.69% (inactive)
11,CCOc1ccc(S(=O)(=O)Nc2ccc(C(=O)NCCCN3CCCC3=O)cc2)cc1,-0.83% (inactive)
12,Cc1cccc2c1-c1sc(C(=O)NCCCN3CCc4ccccc4C3)cc1CO2,45.9% (active)
13,CC1(C)Cc2c(sc3nc4n(c(=N)c23)CCCCC4)CO1,3.83% (inactive)
14,Cc1cccc2c1N(CCOc1ccccc1)C(=O)C2=O,-0.73% (inactive)
15,CCN(CC)CCNCC(=O)Nc1ccc(Oc2ccccc2)cc1,-0.82% (inactive)
16,CC1CCN(C(=O)c2ccc(S(=O)(=O)Cc3cc(F)ccc3F)c([N+](=O)[O-])c2)CC1,-7.53% (inactive)
17,Cn1c(-c2ccc(C(=O)c3ccccc3)s2)nc2ccccc21,1.58% (inactive)
18,C=CCn1c(SCC(=O)NCc2ccccc2)nnc1-c1cc(Br)ccc1O,10.6% (inactive)
19,COc1ccccc1C(CNC(=O)c1cccc(NS(=O)(=O)c2ccc(Br)cc2)c1)N(C)C (centres undefined),10.7% (inactive)
20,O=C(NCCCc1ccccc1)c1cc(COc2c(F)cccc2F)on1,-4.04% (inactive)
21,CC1O[C@@H](OC2C(O)C(C)O[C@H](OC(=O)[C@]34CCC(C)(C)C[C@H]3C3=CCC5[C@@]6(C)CC(O)C(O[C@@H]7OC(CO)C(O)[C@@H](O)[C@@H]7O)[C@@](C)(C(=O)O)C6CC[C@@]5(C)[C@]3(CO)CC4)C2O[C@H]2OC(C)[C@@H](O[C@@H]3OCC(O[C@@H]4OC(CO)C(O)[C@H](O)C4O)[C@@H](O)[C@@H]3O)[C@H](O)C2O)C(O)C(O)C1O (some centres undefined),4.49% (inactive)
22,CSc1ccc(S(=O)(=O)N2CCC(C(=O)NCc3ccncc3)CC2)cc1,-10.4% (inactive)

# — PubChem BioAssay AID624125 (The Scripps Research Institute Molecular Screening Center, 2012)
